High-throughput results from PubChem BioAssay.
An excerpt weighted towards active compounds, which were near 2.8% of everything screened.
Platelet DG rel: inhibitors of platelet dense granule secretion, primary screen, cell-based, MLPCN, human platelets | inhibition, %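 (compounds screened at 7.5 µM in platelet-rich plasma)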 | hit rate 0.22% among 300,000 | human platelet-rich plasma, SFLLRN dense granule ATP release, luminescence;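 active = mean replicate score, as percent of positive control, at or above 50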
pCIP destab: p/CIP-EGFP fusion destabilizers, primary screen, fluorescence, F442A cells. Q05BA5. 16 h. decrease of EGFP signal, % at 10 µM. hit rate 0.01% among 290,000. AID 1984, 2009;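 active = EGFP signal decrease of at least 30% at 10 µM or well 3 SD below plate mean, unless failing retest; inactive = the rest, including hits failing retest or dose response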
AHR act: AHR activators, primary screen, cell-based, luminescence, luciferase reporter, human; Aryl hydrocarbon receptor (Homo sapiens), P35869; AHR-responsive luciferase reporter cells; activation, % at 5 µM; hit rate 2.5% among 320,000; in the data active = activation above about 47%;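 note: 0% = vehicle wells and 100% = reference agonist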
HIF activator: HIF pathway transcriptional activators, primary screen, cell-based, U2OS HRE-luciferase, luminescence. U2OS HRE-luciferase reporter; normalized: DMSO 0%, desferrioxamine 100%. activation, % at 7.5 µM (by protocol). hit rate 0.32% among 300,000. AID 1910, 2009;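 active = mean activation of at least 10% of the iron chelator positive control signal, with at least half of replicates also reaching 10%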
PolyA inh: polyadenylation inhibitors in yeast reporter cells, primary screen, luminescence, S. cerevisiae; S. cerevisiae SKY197-pL101 polyadenylation reporter, beta-gal luminescence; efflux-impaired pdr1/pdr3 knockout yeast; score 100 = 6 SD above DMSO; activity score, % at 12 µM; hit rate 0.02% among 300,000; AID 1875, 2009;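 active = lowest replicate activity score at least 50, where 100 means six control SD above control mean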;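 note: yeast exposed to compound for 9 h at 30 °C; higher score means more reporter readthrough which indicates perturbed polyadenylation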
* hit, by the source's call; / = no result shown.

SMILES	Platelet DG rel	pCIP destab	AHR act	HIF activator	PolyA inh
CCOC(=O)CN1C(=N)N(c2nc(NC(C)C)nc(NC(C)C)n2)CC1=O	-6.2	8.8	3.6	11.5*	-0.5
COc1ccc2nc(-c3ccccn3)[nH]c2c1	23.6	-22.0	47.1*	0.3	8.3
Cc1ccc(-c2cnc(SCCNC(=O)c3ccco3)[nH]2)cc1	-14.7	/	61.0*	-0.1	4.2
COc1ccc(Nc2nc(N)nc(SCc3nnc(C)s3)n2)cc1	/	12.6	56.3*	1.0	1.5
CN(C)S(=O)(=O)Oc1cc(Cl)ccc1C(=O)Nc1ccc(F)cc1F	-2.9	-4.5	74.0*	-0.2	-17.0
CC(=O)Nc1sc(N/N=C\c2ccccc2)nc1-c1cccs1	-3.6	-9.3	26.2	0.7	-19.2
CCC(=O)NCCc1nc2cc(NC(=O)c3ccccc3OC)ccc2n1C	8.2	-7.7	-5.5	1.6	16.3
COc1ccc(-c2nn(-c3ccccc3)cc2CO)cc1OC	0.4	1.4	51.2*	0.2	4.4
O=C(CCl)NC1(C(F)(F)F)C(=O)Nc2c1c(=O)[nH]c(=O)n2-c1ccccc1 (stereo unspecified)	-5.2	0.2	-0.3	-0.4	-5.7
O=C(Nc1cccc(O)c1)c1cc(-c2ccc3c(c2)OCO3)on1	95.1*	3.1	-2.3	-4.3	3.3
COc1ccc([N+](=O)[O-])cc1NC(=O)CSc1ncccn1	-1.4	-12.1	5.7	0.6	-5.6
COc1ccc([C@H]2/C=C\CN(Cc3ccc(N(C)C)cc3)[C@@H](C)C(=O)N2Cc2ccc(F)cc2)cc1	1.5	/	2.4	1.4	-6.3
Cc1c(=O)n(OCc2ccc(Cl)cc2)c2ccccc2[n+]1[O-]	-4.4	0.7	59.1*	0.0	17.4
O=C(COC(=O)c1ccccc1Nc1ccccc1)NCc1ccccc1	-8.2	-5.6	0.7	-0.3	-13.0
COc1ccc(C(C(=O)NC(C)(C)C)N(C(=O)CCC(=O)Nc2cc(C)on2)c2ccccc2F)cc1 (stereo unspecified)	15.5	-18.1	-1.1	-0.4	23.5
CCCCNC(=O)c1cc(-c2ccc(F)cc2)on1	1.9	-8.2	-6.8	40.5*	-5.5
Cc1ccc2nc(NNC(=O)c3ccc(S(=O)(=O)N4CCc5ccccc5C4)cc3)sc2c1	-20.1	4.9	32.4	98.7*	-13.7
CCOCCCNC(=O)CCC(=O)NNc1nc2ccccc2c2nc(-c3ccccc3)nn12	11.2	-2.2	28.7	1.0	-10.0
COc1ccc(-c2csc(NC3=NCCCCC3)n2)cc1	-10.7	4.1	57.5*	3.4	12.3
CC(C)c1ccc2oc(-c3cc(N)ccc3O)nc2c1	24.7	4.7	69.6*	0.5	0.2
O=C(CN1CCOCC1)n1c2ccccc2c2ccccc21	2.1	7.3	17.8	0.0	5.2
CC(=O)c1ccc(S(=O)(=O)N(C)CC(=O)N2CCCCCC2)cc1	11.9	-4.4	-1.3	-0.1	7.0
Nc1nc(NCC2CCCO2)nc(Nc2ccccc2)c1[N+](=O)[O-] (stereo unspecified)	-24.7	-5.8	2.7	0.0	-11.9
O=[N+]([O-])c1ccc(/C=C/c2ccc3ccccc3n2)cc1	40.9	-1.3	-16.2	-0.1	-24.7
Cc1nnc(-c2ccccc2)o1	-1.4	-10.1	2.4	-0.1	8.4
SMILES	Platelet DG rel	pCIP destab	AHR act	HIF activator	PolyA inh
Cc1ccc2nc(C)/c(=N\O)c(C)nc2c1	-9.8	-4.9	13.6	3.7	5.3
Cc1ccnc(NC(=S)NC(=O)c2cccs2)c1	5.7	5.7	8.8	2.5	-5.1
COc1ccccc1NC(=O)CN(Cc1ccco1)C(=O)c1cc2ccccc2o1	-0.8	-27.9	21.1	0.2	-6.3
COCCC(=O)Nc1ccc2c(c1)CN(C(=O)CSC)CC2	29.8	-9.5	6.5	0.4	-10.3
COc1ccc(OC)c(C(C)NC(=O)C23CC4CC(CC(C4)C2)C3)c1 (stereo unspecified)	-6.6	6.3	2.9	0.0	-1.2
C/C(=C\C(=O)c1ccccc1)Nc1ccc2c(c1)OCO2	-9.5	-3.7	47.4*	1.4	5.8
COc1cc(C(=O)NC(=S)Nc2nccs2)cc(OC)c1OC	-7.3	14.7	78.8*	0.0	-2.8
COc1ccccc1NC(=O)c1nn(C)c(C(=O)Nc2ccccc2OC)c1[N+](=O)[O-]	-2.2	-3.6	58.8*	-0.8	1.1
CCN(CC(=O)Nc1ccccc1C(F)(F)F)C(=O)c1oc2c(Cl)cccc2c1C	1.5	/	6.4	-0.3	10.8
Cc1cc(C(F)(F)Cl)n2ncc(-c3ccccn3)c2n1	12.8	5.8	63.6*	1.1	-6.7
CN(C)C(=S)SCC(=O)Nc1ccc(Cl)cc1Cl	-7.5	0.5	1.1	0.9	-16.2
